Our source for the Potency values is PubChem BioAssay (NCATS).

Values joined by “and” are separate entries in the source; they are usually repeats but may differ in a detail not shown here. Equal values may be shown once. Unmarked numbers belong to inactive results. Calls follow the shape of the full dose curve.
Potency is read from the fitted curve at half-maximal effect.

The target of the test is Glucocorticoid receptor (Homo sapiens) (UniProt P04150). In words: GR-EFC Redistribution (AID 451). The conditions noted are these: CHO-K1 GR-EFC translocation, beta-gal luminescence, 2 h. The text has this: NIH Molecular Libraries Screening Centers Network [MLSCN]
Sequence of Glucocorticoid receptor (Homo sapiens) (P04150 whole entry, looked up): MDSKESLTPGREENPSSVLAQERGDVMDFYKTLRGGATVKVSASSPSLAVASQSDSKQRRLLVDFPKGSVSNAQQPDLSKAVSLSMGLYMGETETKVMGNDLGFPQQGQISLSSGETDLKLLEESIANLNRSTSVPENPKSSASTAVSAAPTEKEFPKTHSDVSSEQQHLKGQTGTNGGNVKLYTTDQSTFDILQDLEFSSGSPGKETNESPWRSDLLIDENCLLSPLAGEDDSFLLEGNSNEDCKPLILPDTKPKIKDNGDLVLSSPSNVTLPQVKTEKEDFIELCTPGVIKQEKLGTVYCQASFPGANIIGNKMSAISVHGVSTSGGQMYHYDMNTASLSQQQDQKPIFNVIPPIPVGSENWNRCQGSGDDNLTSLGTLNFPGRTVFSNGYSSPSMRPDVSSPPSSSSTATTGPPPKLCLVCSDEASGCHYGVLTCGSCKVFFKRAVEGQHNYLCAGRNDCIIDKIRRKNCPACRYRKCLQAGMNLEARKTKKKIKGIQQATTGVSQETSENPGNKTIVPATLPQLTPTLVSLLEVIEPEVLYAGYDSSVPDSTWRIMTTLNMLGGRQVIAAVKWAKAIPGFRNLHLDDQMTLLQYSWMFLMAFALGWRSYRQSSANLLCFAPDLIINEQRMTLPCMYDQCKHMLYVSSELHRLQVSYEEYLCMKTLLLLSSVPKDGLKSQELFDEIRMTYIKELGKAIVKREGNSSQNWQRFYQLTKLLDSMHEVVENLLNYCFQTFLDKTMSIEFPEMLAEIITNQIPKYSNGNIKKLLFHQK
NIH Chemical Genomics Center [NCGC]
The glucocorticoid receptor (GR) is a cytoplasmic receptor that belongs to the nuclear receptor family of ligand-dependent transcription factors. Upon glucocorticoid binding to its receptor, the glucocorticoid-GR complex translocates into the nucleus, where it binds as a dimer to specific DNA sequences (glucocorticoid response elements), enhancing or suppressing transcription of a wide variety of glucocorticoid-responsive genes. In addition to their important roles in normal physiology and metabolism, glucocorticoids are administered exogenously as treatments for a wide variety of allergic, autoimmune, and neoplastic conditions. Identification of compounds that modulate aspects of GR signalling would be useful in dissecting glucocorticoid response pathways as well as developing GR modulators with more targeted clinical effects.
Traditionally, GR modulators have been identified using receptor binding or direct transactivation assays. However, assays for glucocorticoid-dependent nuclear translocation can also be used to screen for compounds affecting GR signaling.
Immunocytochemical staining has been used to assay for GR translocation, but is not suitable for high throughout screening due to the multiple reagent addition and wash steps required. Recently, a novel cell-based GR assay in Enzyme Fragment Complementation (EFC) format was developed by DiscoveRx (Fremont, CA). The assay uses EFC of b-galactosidase (b-gal) as an indicator of GR-translocation in engineered CHO-K1 biosensor cells. The enzyme acceptor (EA) fragment of b-gal resides in the nucleus , as designed through the use of a proprietary set of sequence additions and modifications. The small peptide enzyme donor (ED) fragment of b-gal is fused directly to the C-terminus of GR, and is localized in the cytoplasm is the absence of receptor signaling. Upon binding to a GR ligand, the complex translocates to the nucleus, where intact enzyme activity is restored by complementation and b-gal activity is detected. We optimized this GR-EFC assay in homogenous 1536-well plate assay format for high throughput screening.
NCGC Assay Protocol Summary:
CHO-K1 cells stably expressing NLS-enzyme acceptor fragment (EA) of b-gal and GR-enzyme donor (ED) fragment of b-gal were maintained in F12 medium (Invitrogen, Carlsbad, CA) at 37 Celsius degrees under a humidified atmosphere containing 5% CO2 and 95% air. The medium contained 10% FBS, 2 mM L-glutamine, 50 U/ml penicillin 50 ug/ml streptomycin, and 250 ug/ml hygromycin and 500 ug/ml G418 (Invitrogen).
GR-translocation was measured beta-gal enzyme activity using the PathHunter Detection Kit containing cell membrane permeablizing reagent and beta-gal substrate (DiscoveRx, Fremont, CA). All compounds were screened as titrations from 0.6 nM to 46 uM final concentration. The assay was performed in 1536-well format as follows:
5 uL cell suspension (1,000 cells)/well
Incubation at 37 Celsius degrees for two hours
1.25 uL 1X detection buffer from the kit supplied by DiscoveRx
Incubation at room temperature for one hour
Read plate in luminescence mode in ViewLux plate reader (PerkinElmer)
Keywords: NIH Roadmap, MLSCN, MLI, MLSMR, GR-EFC, GREFC, qHTS, NCGC
For `Cc1c2ccncc2c(C)c2c1[nH]c1ccccc12`, the Potency is > 46 µM and > 20.6 µM.
Take `NCCc1c[nH]c2ccc(C(N)=O)cc12`: the Potency was above 46 µM.
For `NC(=O)COc1c(F)cc(SCCNS(=O)(=O)c2ccccc2)cc1F` the value was above 46 µM; for `COc1ccc2[nH]cc(CCN)c2c1`, above 46 µM; for `NC(N)=NOCC[C@H](N)C(=O)O`, > 46 µM and > 20.6 µM.
For `C[N+]1(C)[C@@H]2CC[C@H]1CC(OC(=O)c1c[nH]c3ccccc13)C2` (stereo not given in full) the value was above 46 µM; for `Cc1[nH]c2ccc(O)cc2c1CCN`, above 46 µM; for `O=[N+]([O-])c1cc(O)c(O)c([N+](=O)[O-])c1`, above 46 µM.
On to `NNC(N)=O`, for which the Potency is above 46 µM.
The figure for `CC(C)(C)c1cc(C=C(C#N)C#N)cc(C(C)(C)C)c1O` is above 46 µM; for `CN(N=O)c1ccc(O)c(O)c1` it is above 46 µM; for `CN1CCc2cccc(Cl)c2CC1` it is above 46 µM.
The figure for `Nc1ccc(CCN2CCN(c3cccc(C(F)(F)F)c3)CC2)cc1` is above 46 µM; for `CCCN(CCC)CCc1c[nH]c2ccc(C(N)=O)cc12` it is above 46 µM.
For `C[N+]1(C)CCN(c2ccccc2)CC1` the value was above 46 µM; for `c1cc2c(c(NC3=NCCN3)c1)CCCC2`, above 9.22 µM.
As for `CCCN(CCC)[C@H]1CCc2c(F)ccc(O)c2C1`, the Potency was above 46 µM.
The figure for `CN(N=O)c1cc(O)ccc1O` is above 46 µM; for `CCCN(CCC)C1Cc2cc(OC)c(OC)cc2C1` it is above 46 µM; for `CCCn1c(=O)c2[nH]c(C3CCCC3)nc2n(CCCOC(=O)c2ccc(S(=O)(=O)F)cc2)c1=O` it is above 46 µM.
Consider `CCCN(CCC)CCc1ccc(O)c(O)c1`, for which the Potency was above 46 µM.
The figure for `CC(C)NP(=O)(NC(C)C)OP(=O)(NC(C)C)NC(C)C` is above 46 µM.
The figure for `CC(=O)NBr` is above 46 µM.
For `CN1CCc2cc(O)cc3c2[C@H]1Cc1ccc(O)c(O)c1-3` the value was above 46 µM.
Turning to `CP(=O)(O)C1=CCNCC1`, the Potency was above 46 µM.
With `CNC(=O)OCC[N+](C)(C)C`, the Potency was above 46 µM.
For `C[C@H](N)CN1CCc2ccc(Br)cc21` the value was above 46 µM.
`C[N+](C)(C)CCOC(=O)CBr`: the Potency was above 46 µM.
On to `CCS(=O)(=O)Nc1cccc(C(=C2CCCCC2)c2cnc[nH]2)c1`, for which the Potency is above 46 µM.
With `c1ccc2c(c1)[I+]c1ccccc1-2`, the Potency is above 46 µM.
For `C[C@@H]1O[C@H](C[N+](C)(C)C)CS1` the value was above 46 µM; for `c1ccc2c(N3CCNCC3)cccc2c1`, above 46 µM.
For `CN1CCC(c2c[nH]c3ccc(O)cc23)CC1` the value was above 46 µM.
For `O=[N+]([O-])c1ccc2nc(N3CCNCC3)ccc2c1` the value was above 46 µM.
Take `Cc1cc(C)cc(C(=O)OC2C[C@H]3CC[C@@H](C2)N3C)c1` (stereo not given in full): the Potency was above 46 µM.
With `O=S(=O)(O)c1cc(O)ccc1O`, the Potency is above 20.6 µM.
For `N#CC(C#N)=Cc1cc(O)c(O)c(O)c1` the value was above 46 µM; for `N[C@@H](Cn1oc(=O)[nH]c1=O)C(=O)O`, above 46 µM.
For `C[C@@H]1[C@@H]2Cc3ccc(O)cc3[C@@]1(C)CCN2CC1CC1` the value was above 46 µM; for `CCCN(CCC)[C@@H]1CCc2cccc(O)c2C1`, above 46 µM.
